The record followed here is PubChem BioAssay (NCATS).

Values joined by “and” are separate entries in the source; they are usually repeats but may differ in a detail not shown here. Equal values may be shown once. Results filed as inconclusive are left out. More than one record can exist for a structure, and the calls need not agree. Unmarked numbers belong to inactive results. Active and inactive are the calls of the source. Calls come from the whole dose curve; as a rule, active = well fitted inhibition curve with a large enough effect; inconclusive = small, poorly fitted or top-dose-only effect; inactive = flat fitted curve, though single readings scatter.
% is set by controls: 0 for no effect and ±100 for the full control effect; potency is the fitted concentration of half-maximal effect.

Tested on in the first test: not listed separately
Nature of the test: Drug repurposing screens with cells derived from glioblastoma tumor samples (AID 1345199). Note: nearly all actives have a fitted effect of over 40% in size. The conditions noted are these: GBM patient neurospheres viability, ATP luminescence, 48 h; at 46.1 µM (top of the series); tumour line C. The procedure, abridged: (§1)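 Four patient lines of CD133+ GBM neurospheres were screened at several concentrations; hits were retested in those lines plus three slower-growing GBM lines, using 48-hour treatment and ATP-based viability.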
As for `CC[C@H]1OC(=O)[C@H](C)[C@@H](O[C@H]2C[C@@](C)(OC)[C@@H](O)[C@H](C)O2)[C@H](C)[C@@H](O[C@@H]2O[C@H](C)C[C@H](N(C)C)[C@H]2O)[C@](C)(O)C[C@@H](C)C(=O)[C@H](C)[C@@H](O)[C@]1(C)O`, the activity, negative = cell killing was -1.15% and -24.2%. The same measure, in the same setting: in the case of `O=C(O)/C=C/C(O)c1ccc(Cl)cc1` (centres undefined) it was 1.95%; in that of `C=CCN1C(=O)C(CC(C)C)NC1=S` (centres undefined), -6.48% and -20.2%; in that of `C[S+](CC[C@H](N)C(=O)O)C[C@H]1O[C@@H](n2cnc3c(N)ncnc32)[C@H](O)[C@@H]1O` (some centres undefined), -29.2% and -23.1%. Still for that read-out and setting: in the case of `COc1cc(CNC(=O)CCCC/C=C/C(C)C)ccc1O` it was 17.4%; in that of `CCCCCC[C@@H](O)C/C=C\CCCCCCCC(=O)O`, -19.3% and -4.11%; in that of `Cc1onc(-c2c(F)cccc2Cl)c1C(=O)N[C@@H]1C(=O)N2[C@@H]1SC(C)(C)[C@@H]2C(=O)O`, 9.01% and 7.31%. The same measure, in the same setting: in the case of `O=C(O)COc1ccc(C(=O)c2cccs2)c(Cl)c1Cl` it was -20.3% and -8.25%. Consider `CC1(C)C[C@@H]1C(=O)N/C(=C\CCCCSC[C@H](N)C(=O)O)C(=O)O`, for which the activity, negative = cell killing was -10.6% and -17.9%.

Take `CN1[C@@H]2CC[C@H]1CC(OC(=O)C(CO)c1ccccc1)C2` (some centres undefined): the activity, negative = cell killing is 4.75% and 11.7%.

The same test, now with this note: GBM patient neurospheres viability, ATP luminescence, 48 h; tumour line A.
`CN1[C@@H](CC(=O)c2ccccc2)CCC[C@H]1C[C@H](O)c1ccccc1`: the Potency was 10 µM (active).

Turning to `COc1cc(/C=C/C(=O)CC(=O)/C=C/c2ccc(O)c(OC)c2)ccc1O`, the Potency was 12.6 µM (active). Still for that read-out and setting: in the case of `S=c1[nH]c2ccccc2s1` it was 39.8 µM (active). The same measure, in the same setting: in the case of `CN1[C@@H]2CC[C@H]1CC(OC(c1ccccc1)c1ccccc1)C2` (some centres undefined) it was 7.08 µM (active); in that of `C[S+](CC[C@H](N)C(=O)O)C[C@H]1O[C@@H](n2cnc3c(N)ncnc32)[C@H](O)[C@@H]1O` (some centres undefined), 7.08 µM (active); in that of `COc1cc(CNC(=O)CCCC/C=C/C(C)C)ccc1O`, 11.2 µM (active). The same measure, in the same setting: to `CCCCCC[C@@H](O)C/C=C\CCCCCCCC(=O)O` belongs 20 µM (active).

A further test concerns astro (control astrocytes). The test is described as above. The following applies: viability, ATP luminescence, 48 h; series mostly up to 45.9 µM; activity, negative = cell killing: at the top concentration. Summed up:
as §1
`CN1[C@@H](CC(=O)c2ccccc2)CCC[C@H]1C[C@H](O)c1ccccc1`: the “activity, negative = cell killing” value was -26.8%.

In the case of `CO/N=C(\C(=O)N[C@@H]1C(=O)N2C(C(=O)O)=C(COC(C)=O)CS[C@H]12)c1csc(N)n1` (stereo in doubt), the “activity, negative = cell killing” value is -13.1%. As to `CCCSc1ccc2nc(NC(=O)OC)[nH]c2c1`, the Potency was 501 nM (active). With `CC(C)Cc1ccc([C@H](C)C(=O)O)cc1`, the “activity, negative = cell killing” value was -15%.

With `N=c1ccn2c(n1)O[C@H]1[C@H](O)[C@@H](CO)O[C@H]12`, the “activity, negative = cell killing” value is -27.9%. For `O=C(O)[C@H](O)[C@@H](O)[C@H](O)[C@H](O)CO`, the Potency entry was “inactive”. As for `CN1[C@@H]2CC[C@H]1CC(OC(c1ccccc1)c1ccccc1)C2` (some centres undefined), the Potency result is “inactive”. In the case of `O=C(O)/C=C/C(O)c1ccc(Cl)cc1` (centres undefined), the “activity, negative = cell killing” value was -3.33%. In the case of `COc1ccc(/C=C/C(=O)Nc2ccccc2C(=O)O)cc1OC`, the Potency was 17800 nM (active). On to `COc1cc(CNC(=O)CCCC/C=C/C(C)C)ccc1O`, for which the “activity, negative = cell killing” value was -24.4%. On the same count and under the same terms, in the case of `O=c1[nH]c2ccccc2n1CCCN1CCN(C(c2ccccc2)c2ccccc2)CC1` it was -26.5%. Take `CCCCCC[C@@H](O)C/C=C\CCCCCCCC(=O)O`: the Potency entry was “inactive”. `CC(=O)[C@]1(O)Cc2c(O)c3c(c(O)c2[C@@H](O[C@H]2C[C@H](N)[C@H](O)[C@H](C)O2)C1)C(=O)c1c(O)cccc1C3=O`: the Potency is 501 nM (active) and 562 nM (active). `Cc1onc(-c2c(F)cccc2Cl)c1C(=O)N[C@@H]1C(=O)N2[C@@H]1SC(C)(C)[C@@H]2C(=O)O`: the Potency entry is “inactive”. The same measure, in the same setting: to `O=C(O)COc1ccc(C(=O)c2cccs2)c(Cl)c1Cl` belongs “inactive”; to `CC1(C)C[C@@H]1C(=O)N/C(=C\CCCCSC[C@H](N)C(=O)O)C(=O)O`, “inactive”; to `CN1[C@@H]2CC[C@H]1CC(OC(=O)C(CO)c1ccccc1)C2` (some centres undefined), “inactive”.
